A selection: hits, their analogues and other compounds. The true share with any hit is near 1.2%.
TNFa cytotox: toxic to HUVEC cells under TNF alpha stimulation. HUVEC TNFalpha-stimulated, Hoechst cell count, imaging. cell count reduction, % at 2 µM. hit rate 0.17% among 93,000;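 active = cell count reduction exceeding the screen mean by over 5 SD, scaled to untreated wells per plate, cut at about 78% in these data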;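 also: cells counted after 24 h of TNF alpha exposure following the 1 h pretreatment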
E-sel TNF inh: TNF alpha driven E-selectin expression inhibition; HUVEC TNFa-induced E-selectin immunofluorescence, high content; AID 1246; hit rate 0.71% among 120,000; inhibition, % at 2 µM;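 active = inhibition above the batch mean plus 3 SD, and confirmed as a hit on visual image review, cut at about 43% in these data; inconclusive = passes the inhibition cutoff but fails visual image review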;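 also: 0% = TNF-stimulated DMSO wells and 100% = unstimulated control wells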
VCAM1 TNFa inh: reduces TNF alpha induced VCAM1 expression in HUVEC; HUVEC TNFa-induced VCAM-1 immunofluorescence, high-content imaging; inhibition, % at 2 µM; hit rate 0.48% among 95,000; AID 802;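 active = inhibition above the batch mean plus 3 SD, with images confirmed as a hit by eye, cut at about 37% in these data; inconclusive = inhibition above that limit but hit not confirmed in images; inactive = inhibition not above that limit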;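 also: 0% = TNF-stimulated DMSO wells and 100% = unstimulated control wells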
cytoskel mod: cytoskeleton assembly modification; inhibition, % at 2 µM; HUVEC TNFa F-actin phalloidin imaging, high content; hit rate 0.18% among 91,000; AID 836;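 active = inhibition above the batch mean plus 3 SD and confirmed as a hit by visual image inspection, cut at about 30% in these data, passing the limit was not always enough; inconclusive = above the inhibition threshold but rejected on visual inspection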
* = called active by the depositor; ? = inconclusive; · = no result shown.

SMILES	TNFa cytotox	E-sel TNF inh	VCAM1 TNFa inh	cytoskel mod
COc1cc(-c2nnc(COc3ccc4ccccc4c3)o2)cc(OC)c1OC	-24	100*	-1	5
Cc1ccc(/C=C/C(=O)O)cc1S(=O)(=O)NCCO	-17	54*	7	27
C=CCN1CCN(C(c2cc(OC)ccc2OC)c2nnnn2CC2CCCO2)CC1 (stereo unspecified)	-3	71*	1	-23
Cc1nnc(SCc2cn3ccsc3n2)n(N)c1=O	82*	-14	62*	31
O=C(O)CCC(NC(=O)OCc1ccccc1)C(=O)O (stereo unspecified)	-7	3	-4	-8
CCOC(=O)Cc1nnc(NC(=O)CSc2ccc(Cl)cc2)s1	-1	67*	26	12
CC(=O)Nc1nc2n(n1)C(c1ccc(F)cc1)C=C(c1ccccc1)N2 (stereo unspecified)	-9	-7	10	38*
Cc1ccc(CNC(=O)COC(=O)c2ccc(S(=O)(=O)N(C)C)cc2)cc1	·	21	·	·
COC(=O)[C@@]1(Cc2ccc(F)cc2)[C@H]2c3cc(C(=O)N(C)C)n(Cc4c(CO)[nH]cc(C)c4=O)c3C[C@H]2CN1C(=O)c1ccccc1	·	-26	·	·
COc1ccc(NS(=O)(=O)c2ccc3nc(COc4ccc(Cl)c(C)c4)[nH]c3c2)cc1	·	-13	·	·
O=C(COc1ccc(/C=N/NC(=O)C(=O)N2CCCCCC2)cc1)Nc1ccccc1Cl	·	70*	·	·
Cc1ccc(CNC(=O)C2CCN(S(=O)(=O)c3c(C)noc3/C=C/c3ccco3)CC2)cc1	42	57*	-14	-14
CN(c1ccc(C(=O)NCC2CCCO2)cc1)S(C)(=O)=O (stereo unspecified)	-13	65*	12	13
COc1cc2[nH]c(-c3ccc(C)cc3)cc(=O)c2cc1OC	·	-16	·	·
CN(Cc1ccccc1)C(=O)COC(=O)C1CCN(S(=O)(=O)c2cccs2)CC1	·	-9	·	·
COc1cccc(NS(=O)(=O)c2cc(C)ccc2OC)c1	-28	-10	10	-5
COc1cccc(/C=C/C(=O)OCC(=O)NCC2CCCO2)c1OC (stereo unspecified)	·	17	·	·
NNC(=O)c1ccc(O)cc1O	·	-12	·	·
Cc1cc(NC(=O)CS(=O)(=O)Cc2ccccc2)no1	·	-7	·	·
CC(=O)c1nnn(-c2nc(N)nc(N(c3ccccc3)c3ccccc3)n2)c1C	-13	61*	4	60
CCc1nnc(NC(=O)C2c3ccccc3Oc3ccccc32)s1	-16	-18	-23	46*
CCc1ccc(CN(C)C(=O)c2cc(COc3c(F)cccc3F)on2)cc1	·	83*	·	·
COc1cc(C(=O)N2CCN(c3cccc(C)c3C)CC2)cc(OC)c1OC	34	·	-9	5
CC1CC(Nc2ccccc2)=CC(=O)O1 (stereo unspecified)	-5	44*	16	10
CN(c1cccc(Cl)c1)S(=O)(=O)c1cccc(C(=O)NC2=NCCS2)c1	-10	-17	6	-19
SMILES	TNFa cytotox	E-sel TNF inh	VCAM1 TNFa inh	cytoskel mod
O=C(Nc1nccs1)c1cccc(N2C(=O)c3cccc4c([N+](=O)[O-])ccc(c34)C2=O)c1	-1	-13	62*	-6
O=C(O)C(=O)/C(=C\c1ccccc1)c1ccc2ccccc2n1	-9	91*	2	6
CCc1nnc(NC(=O)C2CCC2)s1	-2	0	3	-6
Cc1ccc2c(CC(=O)N3CCN(c4ccccc4)CC3)coc2c1	·	-18	·	·
CC1CN(C(=O)/C(C#N)=C2\N=C(NC(=O)c3ccccc3Cl)c3ccccc32)CC(C)O1 (stereo unspecified)	·	93*	·	·
CCN(C(=O)COC(=O)c1cc(C)n(-c2ccc(F)cc2)c1C)C1CCS(=O)(=O)C1 (stereo unspecified)	4	100*	3	-11
COc1ccc(/C=C2\CCc3ccccc3C2=O)cc1OC	-16	23	18	1
COc1cc(C(=O)N2CCN(c3cc(Cl)ccc3Cl)CC2)cc(OC)c1OC	70	·	58*	6
COC(=O)C1=C(C)N(CCc2c[nH]c3ccc(OC)cc23)C(=O)C1	·	-27	·	·
Cc1sc(NC(=O)c2ccco2)c(C(c2cccnc2)N2CCCC2)c1C (stereo unspecified)	-17	·	-1	0
O=C1N(c2ccccc2)C2CS(=O)(=O)CC2N1c1ccc(Br)cc1 (stereo unspecified)	5	100*	4	0
CCC(C)c1ccc(NC(=S)NN2CCOCC2)cc1 (stereo unspecified)	·	-17	·	·
CCNC(=O)Nn1c(-c2ccccc2)nc2ccccc2c1=O	20	-6	-15	2
COc1ccc([N+](=O)[O-])cc1N/C(=N/S(=O)(=O)c1ccccc1)c1ccccc1	·	42	·	·
COC(=O)c1cc2c(s1)CS(=O)C2 (stereo unspecified)	·	96*	·	·
CC(=O)c1cccc(NC(=O)c2cc(-c3ccc(F)cc3)on2)c1	73	·	71*	-7
Cc1ccccc1OCCCC(=O)Nc1ccc(N2CCOCC2)cc1	·	76*	·	·
CN(c1ccccc1)S(=O)(=O)c1ccc(NC(=S)Nc2ccccc2)cc1	-17	87*	-15	6
CC(C)C(=O)N(c1ccc(F)cc1)C1C=CS(=O)(=O)C1 (stereo unspecified)	-18	82*	-10	10
COc1cc(-c2nnc(-c3ccccc3)o2)cc(OC)c1OC	-6	2	-15	-4
O=C(N/C(=C/c1cn(-c2ccccc2)nc1-c1ccccc1)C(=O)N1CCOCC1)c1ccc(Cl)cc1Cl	·	18	·	·
CCOC(=O)Nc1ccc(Cc2ccncc2)cc1	·	2	·	·
COc1ccc(NCc2nnc(SCc3ccc(Cl)cc3)n2-c2ccccc2)cc1	·	6	·	·
Cc1cccc(C(=O)Oc2csc(=S)n2C(=O)c2cccc(C)c2)c1	-5	-6	3	2
O=C(O)COc1ccc(/C=N/n2cnc3scc(-c4cccs4)c3c2=O)cc1	·	93*	·	·
SMILES	TNFa cytotox	E-sel TNF inh	VCAM1 TNFa inh	cytoskel mod
Cc1ncc([N+](=O)[O-])n1CC(=O)N/N=C/c1ccccc1F	·	14	·	·
CCN(CC)CCNC(=O)C1c2cc(OC)c(OC)cc2C(=O)N(C)C1c1cccs1 (stereo unspecified)	·	5	·	·
CCOC(=O)c1ccc(NC(=O)Nc2ccc3c(c2)OCCO3)cc1	-25	-14	-8	28
O=C(COc1ncnc2cc([N+](=O)[O-])ccc12)NCc1ccc2c(c1)OCO2	-5	-21	-17	-1
COc1ccc(-n2nnnc2S(=O)(=O)Cc2ccc(C(=O)O)cc2)cc1	-18	18	24	14
O=C(NCC1OCCCN1S(=O)(=O)c1cc(F)ccc1F)C(=O)NC1CCCCC1 (stereo unspecified)	·	-17	·	·
CCOC(=O)C1CCN(Cc2cn[nH]c2-c2ccccc2)CC1	-31	2	-6	-8
Cc1cccc(NC(=O)c2ccc(NS(=O)(=O)c3c(C)noc3C)cc2)c1	0	100*	4	9
CC(CN1CCOCC1)C(=O)c1ccccc1 (stereo unspecified)	-9	0	-15	4
Cc1ccc(OCCNC(=O)C(=O)NCc2ccco2)cc1	·	-42	·	·
Cn1cc([N+](=O)[O-])c(C(=O)Nc2nc(-c3ccc(Cl)cc3)cs2)n1	29	98*	30	10
COc1ccc(OC)c(C2C3=C(COC3=O)Nc3cc4c(cc32)OCO4)c1 (stereo unspecified)	76	0	96*	16
CCOC(=O)c1c(C)c(C(=O)Nc2ccc3c(c2)OCCO3)c(C)n1C	·	96*	·	·
Cc1ccc(NC(=S)N(Cc2ccc(Cl)cc2)Cc2ccc(C(=O)O)cc2)cc1Cl	·	-10	·	·
Cn1c(NC(=O)c2ccccc2)cc(=O)n(C)c1=O	-10	·	4	4
O=C(CN1C(=O)NC2NC(=O)NC21)N/N=C/c1ccccc1F (stereo unspecified)	·	-5	·	·
